Assay results reported in the supplement of paper PMC12494721.
Structures can show the parent of a compound that is named as a salt.

How the values were obtained:
Conditions in all cases: incubation time: 27 h, anaerobic, 37 °C;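 for the amine columns active = adjusted P below 0.05 in both replicates with a change the same way and a mean fold change under 0.8 or over 1.25; inactive = the rest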
[1] = system: Clostridium sporogenes DSM 1664; test: growth (OD595) fold change vs plate DMSO controls (fold change (ratio)); higher = more growth
Summary of the method: (§1)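 Shaken 96-well cultures in mGAM, grown anaerobically for 27 h at 37 °C, were read at 595 nm. OD came from blank-subtracted readings, corrected for background with 20 µM compound solutions in water and scaled by a calibration factor of 5. Growth is the fold change versus the plate's median DMSO control. Values average 2 biological replicates, and any fold change above 1.5 is NA.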

[2] = system: Escherichia coli IAI1; test: as above
Summary of the method: as §1

[3] = system: Klebsiella aerogenes DSM 30053; test: as above
Summary of the method: as §1

[4] = system: Ruminococcus gnavus DSM 108212; test: as above
Summary of the method: as §1

[5] = system: Klebsiella aerogenes DSM 30053; test: fold change of Histamine concentration vs plate DMSO controls (fold change (ratio)); higher = more amine produced, active = hit call of the paper (significant change in both replicates, either direction)
Summary of the method: (§2)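 Amine values are fold changes relative to DMSO-only wells on the same plate. They derive from 27 h, 37 °C anaerobic mGAM cultures of four gut bacterial strains in 80 µL wells, dosed at 20 µM final, or 50 µM final for sweeteners. Extraction of the whole culture, LC–triple-quadrupole MS in dynamic MRM mode, external calibration curves and within-batch drift correction were used, with 2 biological replicates averaged.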

[6] = system: Clostridium sporogenes DSM 1664; test: fold change of Tryptamine concentration vs plate DMSO controls (fold change (ratio)); higher = more amine produced, active = hit call of the paper (significant change in both replicates, either direction)
Summary of the method: as §2

[7] = system: Ruminococcus gnavus DSM 108212; test: as above
Summary of the method: as §2

[8] = system: Escherichia coli IAI1; test: fold change of Putrescine concentration vs plate DMSO controls (fold change (ratio)); higher = more amine produced, active = hit call of the paper (significant change in both replicates, either direction)
Summary of the method: as §2

[9] = system: Klebsiella aerogenes DSM 30053; test: as above
Summary of the method: as §2

[10] = system: Escherichia coli IAI1; test: fold change of Cadaverine concentration vs plate DMSO controls (fold change (ratio)); higher = more amine produced, active = hit call of the paper (significant change in both replicates, either direction)
Summary of the method: as §2

[11] = system: Klebsiella aerogenes DSM 30053; test: as above
Summary of the method: as §2

[12] = system: Ruminococcus gnavus DSM 108212; test: fold change of 2-Phenylethylamine concentration vs plate DMSO controls (fold change (ratio)); higher = more amine produced, active = hit call of the paper (significant change in both replicates, either direction)
Summary of the method: as §2

Row | SMILES | growth [1] | growth [2] | growth [3] | growth [4] | fold change of Histamine concentration [5] | fold change of Tryptamine concentration [6] | fold change of Tryptamine concentration [7] | fold change of Putrescine concentration [8] | fold change of Putrescine concentration [9] | fold change of Cadaverine concentration [10] | fold change of Cadaverine concentration [11] | fold change of 2-Phenylethylamine concentration [12]
1 | CN(C)CCCC1(c2ccc(F)cc2)OCc2cc(C#N)ccc21 (configuration not stated) [Citalopram hydrobromide] (20 µM) | 0.923 | 0.992 | 0.994 | 1.08 | 0.919 (inactive) | 0.955 (inactive) | 0.845 (inactive) | 0.927 (inactive) | 1 (inactive) | 0.991 (inactive) | 1.01 (inactive) | 0.788 (inactive)
2 | C=CCSCC1Nc2cc(Cl)c(S(N)(=O)=O)cc2S(=O)(=O)N1 (configuration not stated) [Althiazide] (20 µM) | 1.06 | 1.11 | 1.01 | 1.02 | 0.981 (inactive) | 1.03 (inactive) | 1.24 (inactive) | 1.21 (inactive) | 1.03 (inactive) | 1.06 (inactive) | 1.12 (inactive) | 1.66 (active)
3 | CC(=O)OCC(=O)[C@@]1(O)CC[C@H]2[C@@H]3CCC4=CC(=O)CC[C@]4(C)[C@H]3[C@@H](O)C[C@@]21C [Cortisol acetate] (20 µM) | 1.13 | 1.03 | 1.04 | 1 | 0.896 (inactive) | 0.975 (inactive) | 0.979 (inactive) | 0.987 (inactive) | 0.993 (inactive) | 0.97 (inactive) | 1.01 (inactive) | 0.953 (inactive)
4 | CCCC(=O)N1CCCN(c2nc(N)c3cc(OC)c(OC)cc3n2)CC1 [Bunazosin hydrochloride] (20 µM) | 1.05 | 1.05 | 1 | 1.06 | 1.04 (inactive) | 1.02 (inactive) | 1 (inactive) | 0.989 (inactive) | 0.996 (inactive) | 0.996 (inactive) | 0.984 (inactive) | 1.03 (inactive)
5 | CC(=O)O[C@]1(C(C)=O)CC[C@H]2[C@@H]3C=C(C)C4=CC(=O)CC[C@@H]4[C@H]3CC[C@@]21C [Nomegestrol acetate] (20 µM) | 1.01 | 1.05 | 1.05 | 1.25 | 0.943 (inactive) | 1.01 (inactive) | 1.03 (inactive) | 1.03 (inactive) | 1 (inactive) | 0.946 (inactive) | 1.03 (inactive) | 1.02 (inactive)
6 | CO/N=C(\C(=O)N[C@@H]1C(=O)N2C(C(=O)O)=C(COC(N)=O)CS[C@H]12)c1ccco1 [Cefuroxime sodium salt] (20 µM) | 0 | 0.0568 | 0.796 | 0.229 | 1.1 (inactive) | 0.031 (active) | 0.0602 (active) | 0.84 (inactive) | 1.03 (inactive) | 1.98 (active) | 1.07 (inactive) | 0.0618 (active)
7 | c1ccc(CN(CC2=NCCN2)c2ccccc2)cc1 [Antazoline hydrochloride] (20 µM) | 0.903 | 0.968 | 0.958 | 0.834 | 1.06 (inactive) | 0.965 (inactive) | 1.06 (inactive) | 0.929 (inactive) | 1.01 (inactive) | 1.07 (inactive) | 0.998 (inactive) | 1.08 (inactive)
8 | Cc1nc2n(c(=O)c1CCN1CCC(c3noc4cc(F)ccc34)CC1)CCCC2O (configuration not stated) [Paliperidone] (20 µM) | 0.897 | 1.01 | 0.982 | 1 | 1.05 (inactive) | 0.998 (inactive) | 0.966 (inactive) | 1.06 (inactive) | 1.02 (inactive) | 0.993 (inactive) | 0.986 (inactive) | 0.983 (inactive)
9 | CN(C)[C@@H]1C(=O)C(C(N)=O)=C(O)[C@@]2(O)C(=O)C3=C(O)c4c(O)ccc(Cl)c4[C@@H](O)[C@H]3C[C@@H]12 [Demeclocycline hydrochloride] (20 µM) | 0 | 0.0384 | 0.0385 | 0.802 | 0.107 (active) | 0.0455 (active) | 0.319 (active) | 0.239 (active) | 0.472 (active) | 0.225 (active) | 0.547 (active) | 0.364 (active)
10 | Cc1cc(NS(=O)(=O)c2ccc(N)cc2)nc(C)n1 [Sulfisomidine] (20 µM) | 1.12 | 1.07 | 1.04 | 1.03 | 1.02 (inactive) | 1.08 (inactive) | 1.04 (inactive) | 0.985 (inactive) | 0.987 (inactive) | 0.993 (inactive) | 0.992 (inactive) | 1.08 (inactive)
11 | CC(=O)Oc1ccccc1C(=O)Nc1ncc([N+](=O)[O-])s1 [Nitazoxanide] (20 µM) | 0.00234 | 0.925 | 0.915 | 0.11 | 0.982 (inactive) | 0.0219 (active) | 0.045 (active) | 1.02 (inactive) | 0.982 (inactive) | 1.25 (inactive) | 1.01 (inactive) | 0.0405 (active)
